PubChem BioAssay AID652058 (Broad Institute, 2013)
Screen size: about 1,200 compounds; about 870 (72%) were called active. About 3% were inconclusive and are not listed.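 Rule for the calls: active = every test run fits a falling curve whose half-maximal concentration is at most twice the top valid dose; inconclusive = runs disagree, or flat 30 to 70% inhibition, or poor fit; inactive = every run inactive: flat, rising or weaker potency.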 The set was probably picked from earlier hits. Not all results are given here. Potency and affinity values are given separately.

Assay: blockers of HIV-1 ZM109 envelope-driven cell-cell fusion – HeLa effector, CEM target cells, luciferase, cherry-pick, dose response (AID 652058);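 note: 0% = neutral control wells and -100% = maraviroc 300 nM wells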
Details: HeLa Env/CEM cell fusion, 16-24 h; series mostly up to 35 µM; activity change, negative = inhibition: at the top concentration

Activity change, negative = inhibition, inactive:
O=C(c1ccc(Cl)cc1)N1CCCCC(Sc2nnc(-c3ccc4c(c3)OCO4)o2)C1=O (stereo unspecified) -15.8%
COc1cccc(S(=O)(=O)N[C@H]2CC[C@H](CC(=O)NCc3ccncc3)O[C@@H]2CO)c1 -19%
O=C(C[C@H]1C[C@H]2c3cc(NC(=O)Cc4ccncc4)ccc3O[C@H]2[C@@H](CO)O1)NCc1ccncc1 9.47%
Cn1c(-c2ccc(Cl)cc2)ccc(C#N)c1=O 154%
Cc1onc(-c2ccccc2)c1C(=O)OCCOc1cccc(Cl)c1 230%
Cn1cccc1C(=O)OCC(=O)NCCc1ccc(S(N)(=O)=O)cc1 -0.379%
Cn1c(=O)c2c(nc(NCCc3ccccc3)n2Cc2ccccc2)n(C)c1=O -5.69%
COc1ccc(S(=O)(=O)N2CCCCC2)cc1NC(=O)CCCOc1ccc(C)cc1 28.8%
CCOC(=O)CN1CCCc2nc(C)c(C)cc21 -37.3%
COCc1[nH]nc2c1C(c1ccc(F)cc1)N(Cc1ccccc1)C2=O (stereo unspecified) 25.9%
CC(=O)Nc1ccc(C(=O)OCC(=O)NC(=O)NCc2ccccc2)cc1 16.9%
CCN(CC)S(=O)(=O)c1cccc(NC(=O)c2ccc(-n3nc(C)cc3C)cc2)c1 -37.1%
CCN(CC)S(=O)(=O)c1ccc(NC(=O)Nc2cccc(C(F)(F)F)c2)cc1 254% [at 16 µM]
CC(C)(C)c1ccc(-n2ncc3c2CCCC3NC(=O)CN2CCCC2=O)cc1 (stereo unspecified) -25.1%
C[C@H](CO)N1C[C@H](C)[C@H](CN(C)S(=O)(=O)c2ccccc2)Oc2cc(Br)ccc2S1(=O)=O 95.4%
CC(C)(C)c1ccc(OCCC(=O)Nc2cccc(S(=O)(=O)N3CCOCC3)c2)cc1 5.13%
CCc1nc(N2CCCCC2)c2oc3ccccc3c2n1 26.5%
CCc1nc(N2CCCCC2C)c2oc3ccccc3c2n1 (stereo unspecified) 140%
O=C1c2cccc(OCc3ccc(F)cc3)c2CCN1Cc1ccccc1 93.8%
NC(=S)c1ccc(OCCCc2ccccc2)cc1 111% [at 8 µM]
Nc1nc2c(ncn2[C@@H]2O[C@H](C(=O)NCC(c3ccccc3)c3ccccc3)[C@@H](O)[C@H]2O)c(=O)[nH]1 38.2%
Nc1ncn([C@H]2C[C@H](O)[C@@H](CO)O2)c(=O)n1 20.5%
O=S(=O)(NC1CC1)c1ccc(S(=O)(=O)N2CCCc3ccccc32)cc1 -38.3%
O=C(Cn1ncc2c(=O)oc3ccccc3c21)N1CCC(N2CCCCC2)CC1 15.6%
O=C(CCNC(=O)c1ccc(Br)cc1)NNC(=O)COc1ccccc1F -20.2%
O=C(NCCc1ccccc1)c1ccc2c(c1)OCCO2 -95.2%
CC(=O)c1c(C)[nH]c(C(=O)OCCCCN2C(=O)c3ccccc3C2=O)c1C 7.87%
CC(C)C#Cc1ccc2c(c1)O[C@@H](CN(C)C(=O)C1CCCCC1)[C@H](C)CN([C@H](C)CO)S2(=O)=O 103% [at 16 µM]
COc1ccc(-c2ccc3c(c2)[C@@H]2[C@@H](CCN2C(=O)NC2CCCC2)[C@H](CO)N3C)cc1 -28.1% [at 30 µM]
N#CCSc1nnc(-c2sc3ccccc3c2Cl)o1 -1.12%
C[C@@H]1CN([C@H](C)CO)S(=O)(=O)c2ccc(-c3ccccc3)cc2O[C@@H]1CN(C)Cc1ccccc1 -1.1%
CCOc1ccc(NC2c3ccccc3C(=O)N2Cc2ccco2)cc1 (stereo unspecified) 64.9%
Cc1ccc(S(=O)(=O)N(C)C[C@H]2Oc3ccc(NC(=O)Nc4cccc5ccccc45)cc3C(=O)N([C@H](C)CO)C[C@@H]2C)cc1 20.3%
C[C@@H]1CN([C@H](C)CO)C(=O)c2cc(NC(=O)Nc3ccccc3)ccc2O[C@@H]1CN(C)S(=O)(=O)c1ccccc1 -7.14%
COc1ccccc1C#Cc1ccc([C@H]2[C@H](C#N)N(C(=O)C3CCCC3)[C@H]2CO)cc1 21.4%
CCCCS(=O)(=O)N1CCN(C(=O)C(=O)c2cccc(C(F)(F)F)c2)CC1 -13.8%
COc1ccc(C)cc1NC(=O)CCNS(=O)(=O)c1ccc2c(c1)CC(C)N2C(C)=O (stereo unspecified) 12.6%
COc1ccc(NC(=O)C(=O)NCC2CCCN2S(=O)(=O)c2cccs2)cc1 (stereo unspecified) 318%
O=C(Nc1ccc(C(=O)OC2CCCCC2)cc1)c1ccncc1 -13.2%
Cc1cccc(/C=N\Nc2cn[nH]c(=O)c2Cl)c1 105% [at 16 µM]
COc1ccc(NC(=O)CN2CCC(C(N)=O)(N3CCCCC3)CC2)cc1 25.3%
COc1ccc(-c2cn(CC[C@H]3CC[C@H](NS(=O)(=O)c4ccccc4C)[C@H](CO)O3)nn2)cc1 -19.3%
O=C(Nc1cccc(F)c1)N[C@@H]1CC[C@H](CCNS(=O)(=O)c2cccc(Cl)c2)O[C@@H]1CO 2.99%
O=C(CCN1CCCCC1)N[C@@H]1CC[C@@H](CCn2cc(-c3ccccc3)nn2)O[C@@H]1CO 17.2%
CN(C)Cc1cn(CC[C@@H]2CC[C@H](N)[C@H](CO)O2)nn1 -70.1%
O=C(Nc1cccc(F)c1)N[C@H]1CC[C@@H](CCNS(=O)(=O)c2cccc(Cl)c2)O[C@H]1CO 8.01%
O=C(Cc1ccncc1)N[C@H]1CC[C@@H](CCn2cc(-c3ccccc3F)nn2)O[C@@H]1CO 49%
COc1ccc(-c2c(C)nn3c(C(F)(F)F)cc(C)nc23)cc1 9.52%
CCCNC(=O)C[C@@H]1C[C@H]2c3cc(NC(=O)c4cccnc4)ccc3O[C@H]2[C@H](CO)O1 34.3%
Cc1cccc(C)c1N(CC(O)Cn1c2ccccc2c2ccccc21)S(C)(=O)=O (stereo unspecified) -40.2%
CCNC(=O)C[C@@H]1CC[C@@H]2[C@H](COC[C@@H](O)CN2C(=O)c2ccccn2)O1 -4.02%
CS(=O)(=O)N1CCc2cc(-c3csc(NC(=O)Cc4cccs4)n3)ccc21 69.4% [at 16 µM]
O=C(Nc1nc(-c2ccc3c(c2)OCO3)cs1)c1ccncc1 25.4%
CCOC(=O)[C@@H]1[C@H]2COc3cc(OC)ccc3[C@H]2N2C(=O)N(c3cccc(F)c3)C(=O)[C@@]12C 109% [at 16 µM]
O=C(C[C@@H]1C[C@@H]2c3cc(NC(=O)c4ccc5c(c4)OCO5)ccc3O[C@@H]2[C@@H](CO)O1)NCc1ccc(Oc2ccccc2)cc1 -69.4% [at 30 µM]
O=C(C[C@@H]1C[C@@H]2c3cc(NC(=O)Nc4ccccc4)ccc3O[C@@H]2[C@@H](CO)O1)NCc1ccccc1 28.1% [at 30 µM]
COc1ccccc1CNC(=O)C[C@H]1C[C@@H]2c3cc(NC(=O)c4cccnc4)ccc3O[C@@H]2[C@@H](CO)O1 116%
O=C(C[C@@H]1C[C@@H]2c3cc(NS(=O)(=O)c4ccc(F)cc4)ccc3O[C@@H]2[C@H](CO)O1)NCc1ccccc1F 7.66%
COC(=O)Cn1cnc2c(Cl)nc(F)nc21 -2.77%
O=C(C[C@H]1C[C@@H]2c3cc(NC(=O)C4CCOCC4)ccc3O[C@@H]2[C@H](CO)O1)NCc1ccccc1 -15.5%
O=C(C[C@@H]1C[C@H]2c3cc(NC(=O)C4CCC4)ccc3O[C@H]2[C@H](CO)O1)NCC(F)(F)F -6.6%
CN(C)C(=O)C[C@@H]1C[C@@H]2c3cc(NS(=O)(=O)c4ccc(F)cc4)ccc3O[C@@H]2[C@@H](CO)O1 19.1%
CN(C)C(=O)C[C@@H]1C[C@H]2c3cc(NS(=O)(=O)c4ccc(F)cc4)ccc3O[C@H]2[C@H](CO)O1 2.15%
O=C(C[C@H]1C[C@H]2c3cc(NC(=O)C4CCC4)ccc3O[C@H]2[C@@H](CO)O1)NCc1ccc2c(c1)OCO2 52.9% [at 30 µM]
CCCNC(=O)C[C@@H]1C[C@@H]2c3cc(NC(=O)Cc4ccncc4)ccc3O[C@@H]2[C@H](CO)O1 -1.71%
CCCNC(=O)C[C@@H]1C[C@@H]2c3cc(NC(=O)CN(C)C)ccc3O[C@@H]2[C@H](CO)O1 -28.8%
CC(=O)OC1c2ccccc2C(=O)N1c1ccccc1C (stereo unspecified) 18.1%
O=C(COC(=O)c1cccc(S(=O)(=O)N2CCOCC2)c1)NCc1ccccc1 86.8%
Cc1ccc(S(=O)(=O)N(C)c2ccc(C(=O)N3CCN(Cc4ccc5c(c4)OCO5)CC3)cc2)cc1 -25.3%
c1ccc(CSc2nnc([C@@H]3CCCN3)o2)cc1 -13.7%
Cc1nnc(SC(=O)N2c3ccccc3Sc3ccccc32)s1 -16.8%
Cc1ccccc1-n1c(=O)c2ccccc2n2cnnc12 15.4%
O=c1c2ccccc2nnn1CSc1nnc(COc2ccc(Cl)cc2)n1Cc1ccco1 -43.6% [at 16 µM]
O=C(CNC(=O)c1cccc(-n2cccc2)c1)Nc1ccccc1Br -5.92%
Cc1ccc(S(=O)(=O)N[C@@H]2CC[C@H](CCNC(=O)c3ccccc3F)O[C@H]2CO)cc1 -27.1%
COc1cccc(S(=O)(=O)N[C@H]2CC[C@@H](CCN)O[C@@H]2CO)c1 52.5% [at 16 µM]
O=C(NCC[C@@H]1CC[C@@H](NS(=O)(=O)c2ccccc2F)[C@@H](CO)O1)c1ccc(F)cc1 104%
COc1ccccc1S(=O)(=O)N[C@H]1CC[C@H](CC(=O)N2CCN(C)CC2)O[C@H]1CO -11.3%
COc1cc(-c2cc(OC)c(O)c(OC)c2)cc(OC)c1O 4.4%
Cc1ccc(C2Oc3ccccc3C3=C2C(c2cccs2)n2ncnc2N3)cc1 (stereo unspecified) 30.7%
O=C(NCCCN1CCc2ccccc2C1)Nc1ccc(Cl)cc1 -29.2%
O=C(CN1CCCN(Cc2ccc(F)cc2Cl)C1=O)NC1CCCCCCC1 2.63%
CCN(CC)S(=O)(=O)c1cccc(S(=O)(=O)c2cccc(S(=O)(=O)N(CC)CC)c2)c1 2.38% [at 16 µM]
CS(=O)(=O)N(Cc1ccc(Cl)cc1)c1ccc(C(=O)NCCC2=CCCCC2)cc1 48.8%
CCCNC(=O)C[C@H]1C[C@H]2c3cc(NC(=O)Cc4ccncc4)ccc3O[C@H]2[C@H](CO)O1 -57.4%
COc1ccc2c3c([nH]c2c1)[C@H](CO)N(C(=O)Nc1cccc(F)c1)CC31CCN(S(=O)(=O)c2ccccc2)CC1 -93.1%
COc1ccc(S(=O)(=O)N[C@@H]2CC[C@@H](CC(=O)NCCc3ccncc3)O[C@@H]2CO)cc1 -19.1%
CCCCOc1ccc(S(=O)(=O)Nc2cccnc2)cc1 -24.9%
CC(=O)c1ccc(S(=O)(=O)N2CCN(c3nc4c(C)c(C)ccc4cc3C#N)CC2)cc1 -2.04%
O=C(Nc1nc2ccccc2[nH]1)c1ccccc1F -7.03%
Cc1ccc(NC(=O)c2ccc(CN3CCc4ccccc4C3)cc2)cc1 45.7%
COC(=O)[C@H](Cc1ccccc1)NC(=O)Cn1cnc(C(=O)Nc2ccc(C)c(C)c2)n1 18.5%
Cc1ccc(NC(=O)c2ccc(OCC3CCCO3)cc2)cc1Cl (stereo unspecified) 225%
O=C(Nc1ccc(Cl)cc1)Nc1cccc(C(=O)O)c1 -85.6%
Cn1c(CN2CCCCC2)nc2cc(NC(=O)c3ccc(Cl)cc3)ccc21 39.5%
O=C(COc1ccc(-n2cnnn2)cc1)Nc1ccc(F)c(F)c1 2.63%
